Out of some 68,000 compounds screened, about 2,700 (4%) showed an effect of 50% or more. For the sample, strong results were picked, then their nearest neighbours and some compounds at random.
tested on: Plasmodium berghei; test: Screen against P. berghei liver stage (PbLuc), transformed with Luciferase, at 2uM; assay type: functional, HepG2; conditions: tested at 2 uM

SMILES	INHIBITION [%]
CN1CCC(c2cccc(-c3cccc(C(=O)O)c3)n2)CC1	-14.73
Cc1ccccc1C(=O)Nc1ccc(OC2CCN(C)CC2)cc1	37.87
Cn1nc(C2CCNCC2)c2c(C(=O)NC3CC3)cc(C3CC3)nc21	40.28
Cc1cc(C)cc(NC(=O)Nc2c(O)c3ccccc3oc2=O)c1	19.49
Cc1ccc(C(=O)N2CCC3(CCN(Cc4ccccn4)C3=O)C2)cn1 (stereo not drawn)	17.64
Cc1noc(Cl)c1CCC(=O)N1CCN(CC(C)(C)O)CC1	21.89
Cc1ccc(-c2nc(CN3CCN(CC(=O)N(C)C)CC3)cs2)o1	4.18
COCC(=O)N1CCC2(CC1)C(=O)N(Cc1cccnc1)CCN2C	33.3
CNc1nc(N2CCC3(CCCNC3=O)C2)nc2c1CCC2 (stereo not drawn)	56.49
CS(=O)(=O)N1C[C@@H](Oc2ccccn2)[C@H]2OCCC[C@H]21	50.72
CCn1nc(C)c(CNC(=O)NCC(C)(O)c2ccc(C)o2)c1C (stereo not drawn)	-109.32
CCN(Cc1noc(CC(C)C)n1)Cc1ccccc1Cl	-33.2
O=S(=O)(Cc1ccccc1)NCC1CCCN(Cc2cccs2)C1 (stereo not drawn)	64.35
CC1(C)CN(CC(F)(F)F)CCN1CC(=O)NC1CC1	65.42
Cc1noc(C)c1-c1cc(CC2CCN(C(=O)c3cc[nH]n3)C2)ncn1 (stereo not drawn)	-15.34
Cc1c(Cl)cc(C(=O)N(CCO)Cc2nccn2C)cc1Cl	55.84
CCC(C(=O)Nc1ccc2nc(C)oc2c1)N1CCCC1=O (stereo not drawn)	14.06
Cc1ccc(F)cc1S(=O)(=O)NCc1cccc(C(=O)N2CCCC2)c1	33.8
COCc1nn(C(C)C)c2c1CCN(Cc1ccsc1)C2	23.43
COc1cccc(-n2nnc(C(=O)N3CCCCCC3)c2C)c1	30.05
COCCNc1nc(C)nc2c1CCN(CC1CCC(N)CC1)CC2 (stereo not drawn)	57.67
Cc1nc(C)n(C2CCCN(C(=O)c3csc(C)n3)C2)n1 (stereo not drawn)	-47.87
CC(C(=O)NCc1ccc(N2CCNC(=O)C2)cc1)c1cccs1 (stereo not drawn)	-25.44
COc1ccc(C)cc1-n1c(COC(C)C)n[nH]c1=O	-19.78
CC(NC(=O)N1CCSC(C)(C)C1)c1noc(-c2ccccc2)n1 (stereo not drawn)	29.13
COc1c(CNC2CCCc3ccccc32)c(C)nn1C (stereo not drawn)	11.28
Cc1ccc(C(=O)N2CCC3(CCC(=O)N(CC(C)O)C3)CC2)c(O)c1 (stereo not drawn)	-0.85
CN(Cc1ccco1)C(=O)c1ccc(=O)n(C)c1	1.13

Source: ChEMBL document CHEMBL4513216, “Probing the Open Global Health Chemical Diversity Library for Multistage-Active Starting Points for Next-Generation Antimalarials” (ACS Infect Dis, 2020)
